Experimental findings from PubChem BioAssay AID1053143 (Broad Institute, 2014) are described below.

SMILES strings stand for the structures. Hit rate of the full screen: of about 3,400 compounds, about 120 (3.5%) were called active. No rule for the calls is given here. Only a sample is shown. Measured potencies and affinities stand elsewhere.

This assay can be described thus: HepG2 cell cytotoxicity, dose response, cytotoxicity control, ATP luminescence, cherry-pick, activator set 2 (AID 1053143). As to conditions: HepG2 viability, CellTiter-Glo ATP luminescence, 72 h; series mostly up to 26 µM. (In ATP-based viability assays light output follows the ATP content of the culture.)
Turning to `Fc1cccc(CSc2ccc(-c3ccco3)nn2)c1`, the activity change, negative = cytotoxicity entry is “inactive”. Under `CC(SCc1ccccc1)C(=O)Nc1ccccc1` (centres undefined) stands “inactive”; under `CCOC(=O)c1cc(OCC)c2c(ccc3ccccc32)n1`, “inactive”.

With `COc1cccc(/C=C/c2ccccn2)c1O`, the activity change, negative = cytotoxicity result is “inactive”.

As for `COc1c(OC(C)=O)ccc(/C=C/c2ccc3cccc(OC)c3n2)c1[N+](=O)[O-]`, the activity change, negative = cytotoxicity entry was “inactive”.

In the case of `COc1cccc(/C=C/c2ccc3cccc(O)c3n2)c1OC`, the activity change, negative = cytotoxicity entry was “inactive”. Under `COc1ccc(-c2csc(NC(=O)CC(C)C)n2)cc1` stands “inactive”; under `COc1ccccc1N1CCN(/N=C\c2ccc(C)o2)CC1`, “inactive”; under `COc1ccc(CCNC2CC(=O)N(CCc3ccccc3)C2=O)cc1OC` (centres undefined), “inactive”.

Regarding `COc1ccc(Nc2ccc3ccccc3c2)cc1`, the activity change, negative = cytotoxicity entry was “inactive”.

As to `Clc1nc(Nc2ccccc2)nc(Nc2ccccc2)n1`, the activity change, negative = cytotoxicity result was “inactive”. In the case of `COc1ccc2cc(-c3cccnc3)ncc2c1`, the activity change, negative = cytotoxicity entry was “inactive”. As for `O=[N+]([O-])c1ccc(Nc2nccc(Cl)n2)cc1`, the activity change, negative = cytotoxicity entry was “inactive”.

Regarding `COc1ccc(Nc2nc(N)nc(CSc3nccn3C)n2)cc1`, the activity change, negative = cytotoxicity result was “inactive”. For the molecule `COc1ccc(NC(=O)Nc2cc(C)ccn2)cc1`, the activity change, negative = cytotoxicity result is “inactive”.

On to `O=C(c1ccc(Cl)c([N+](=O)[O-])c1)N(Cc1ccc(Cl)cc1)C1CCS(=O)(=O)C1` (centres undefined), for which the activity change, negative = cytotoxicity entry is “inactive”. Under `Cn1nnc(NC(=O)C(c2ccccc2)c2ccccc2)n1` stands “inactive”.

Turning to `O=C(CNC(=O)c1ccccc1)OCC(=O)N1N=C(c2ccc(Cl)cc2)CC1c1ccco1` (centres undefined), the activity change, negative = cytotoxicity result was “inactive”. Under `C#CCNC(=O)/C=C/c1ccc(OC)cc1` stands “inactive”; under `Cc1nc2ccc(NC(=O)c3ccc(Cl)s3)cc2s1`, “inactive”. As for `C=CCOc1ccc2c(OC)c3ccoc3nc2c1OC`, the activity change, negative = cytotoxicity entry is “inactive”.

For the molecule `CCCC(=O)N(C)c1nnc(-c2ccc(OC)cc2)s1`, the activity change, negative = cytotoxicity entry is “inactive”.

Take `COc1ccc(C)cc1NC(=O)C1CCCN1S(=O)(=O)c1ccccc1F` (centres undefined): the activity change, negative = cytotoxicity entry was “inactive”.

Turning to `Cn1cccc1C(=O)OCC(=O)c1cc2ccccc2o1`, the activity change, negative = cytotoxicity entry is “inactive”. On to `COc1cc(Cl)ccc1OCc1cc(C(=O)N2C[C@@H]3CCC[C@H]2C3)no1`, for which the activity change, negative = cytotoxicity result is “inactive”.

As for `O=C(/C=C/c1ccco1)Nc1nc(-c2ccccc2)cs1`, the activity change, negative = cytotoxicity entry is “inactive”. Under `Nc1cc(-c2ccc(Cl)cc2)nn1-c1ccccc1` stands “inactive”; under `Cc1occc1C(=O)O/N=C(\N)c1ccc(Cl)cc1`, “inactive”; under `O=C(Nc1nc(=O)c2ccccc2s1)c1ccccc1`, “inactive”. In the case of `O=C(Nc1nc2ccccc2s1)c1ccc(F)cc1`, the activity change, negative = cytotoxicity result is “inactive”. Under `O=C(c1ccccc1)c1cnc(-c2ccc(Cl)cc2)s1` stands “inactive”. In the case of `CCCC(=O)N/C(N)=N/c1nc2ccccc2o1`, the activity change, negative = cytotoxicity entry was “inactive”. As to `Cc1nc(Nc2ccccc2)sc1C(=O)c1ccccc1`, the activity change, negative = cytotoxicity entry is “inactive”.

With `Nc1nc(Nc2ccccc2F)sc1C(=O)c1ccccc1`, the activity change, negative = cytotoxicity entry is “inactive”.

As to `Cc1ccc(Nc2ncccc2C(N)=O)cc1[N+](=O)[O-]`, the activity change, negative = cytotoxicity result is “inactive”. Under `CCOC(=O)c1ccc(N2Cc3ccccc3C2=NC(=O)c2ccncc2)cc1` stands “inactive”; under `Cc1ccc(Nc2nc3ccccc3o2)cc1F`, “inactive”. Under `O=c1sc2ccccc2n1CCCOc1ccccc1` stands “inactive”. Under `Cc1ccc(OCCn2cnc3ccccc3c2=O)c([N+](=O)[O-])c1` stands “inactive”. For `Cn1c(-c2ccc([N+](=O)[O-])cc2)nc2ccccc21`, the activity change, negative = cytotoxicity result is “inactive”. Under `Fc1cccc(-c2ncc(-c3ccccc3)o2)c1` stands “inactive”; under `O=C(Nc1nc2ccc([N+](=O)[O-])cc2s1)c1ccco1`, “inactive”. Under `O=C(Nc1nc2c(ccc3ccccc32)s1)c1ccco1` stands “inactive”; under `Cc1cc2sc(NC(=O)c3ccco3)nc2cc1Cl`, “inactive”. Under `CCOC(=O)c1ccc2nc(NC(C)=O)sc2c1` stands “inactive”; under `Cc1cc(NC(=O)c2ccccc2)sc1C`, “inactive”; under `O=C(Nc1cc(-c2ccccc2)cs1)c1ccco1`, “inactive”. With `CCOc1ccc(NC(=O)Cc2ccccc2)cc1`, the activity change, negative = cytotoxicity result is “inactive”. Under `COC(=O)c1sc2nc3c(cc2c1N)CCCC3` stands “inactive”. As for `CC(C)c1ccc(NC(=O)c2cccc(Br)c2)cc1`, the activity change, negative = cytotoxicity entry was “inactive”.

For the molecule `COc1cc(/C=N/NC(=O)CNC(=O)c2ccccc2)ccc1OC(=O)c1cccs1`, the activity change, negative = cytotoxicity entry was “inactive”. Under `O=C(Nc1nc2ccc(Cl)cc2s1)C1CC1` stands “inactive”. Under `CCC1CCCCN1S(=O)(=O)c1ccc(NC(=O)C2CC(=O)N(C(C)(C)C)C2)cc1` (centres undefined) stands “inactive”. Under `O=c1[nH]c2ccccc2nc1CCc1ccccc1` stands “inactive”; under `COc1cc(OC)cc(C(=O)NCC(=O)Nc2ccc(C)c(Cl)c2)c1`, “inactive”. For `Cc1cc(N2CCCCC2)nc2ccc(NC(=O)CCC(=O)NCCC(C)C)cc12`, the activity change, negative = cytotoxicity result is “inactive”. Turning to `CCn1ccc(C(=O)Nc2ccc(Cl)cn2)n1`, the activity change, negative = cytotoxicity result is “inactive”. Under `O=C1c2ccccc2-c2nc3ccccc3cc21` stands “inactive”; under `c1ccc2c(c1)Cc1cc3ccccc3nc1-2`, “inactive”. Regarding `CC(C)Sc1ccc(C(=O)Nc2ccc(F)cc2F)cn1`, the activity change, negative = cytotoxicity entry is “inactive”. Under `CCC(C)Sc1ccc(-c2nc3ccc(Cl)cn3c2NCc2ccccc2)cc1` (centres undefined) stands “inactive”; under `CN(Cc1ccsc1)C(=O)CCc1nnc(CCCc2ccccc2)o1`, “inactive”; under `O=C(Nc1ccccn1)C(=O)Nc1ccccn1`, “inactive”. Under `Cc1n[nH]c(=O)nc1N/N=C/c1ccco1` stands “inactive”.
